About 670 (32%) of roughly 2,100 compounds were called active. Inconclusive results (about 50%) are left out. The call rests on the fitted dose curve; in most records, active means well fitted inhibition curve with a large enough effect; inconclusive means small, poorly fitted or top-dose-only effect; inactive means no such curve, though single readings can be large or run the other way. The list shows a part of the results.
On the % scale 0 is the no-effect control and ±100 the full control effect; potency means the concentration at half of the fitted maximal effect.

A short description of this experiment: CMV-Luciferase Counterscreen for Inhibitors of ATXN expression. Further: nearly all actives have a fitted effect of over 55% in size. The note with it: HEK-293 CMV-luciferase reporter, luminescence, 24 h; series mostly up to 57.5 µM; activity change, negative = inhibition: at the top concentration. For orientation: A counterscreen serves to expose hits that act by an unwanted route or on another target.
In the case of `CCCC[C@@H](CNC)NC[C@H](NCCCCC1CCCCC1)C(C)C`, the Potency is 35.5 µM (active).

With `Cc1cccc(N2CCN(C(=O)CC(NC(=O)c3ccccc3Cl)c3ccccc3)CC2)c1C` (stereo not drawn), the Potency was 25.1 µM (active).

As to `CC(=O)Oc1ccc(N(C(C)=O)S(=O)(=O)c2ccc(C)cc2C)c2ccccc12`, the Potency is 17.8 µM (active).

As for `O=c1cc(Nc2ccc3c(c2)OCCO3)[nH]c(=O)n1-c1ccc(Br)cc1`, the “activity change, negative = inhibition” value is -20.1% (inactive).

Consider `Cc1ccc(NC(=O)COc2ccc(/C=C3/SC(=Nc4ccccc4)N(Cc4cccnc4)C3=O)cc2)cc1`, for which the “activity change, negative = inhibition” value is -6.8% (inactive).

As for `O=C1C=C(NCCc2cc(Br)c(O)c(Br)c2)C(=O)c2ncccc21`, the Potency is 8.91 µM (active).

For the molecule `O=C(Nc1cnn(C23CC4CC(CC(C4)C2)C3)c1)c1cnn2c(C(F)(F)F)cc(-c3ccco3)nc12`, the Potency was 15.8 µM (active).

Consider `Cc1cc(N2CCN(c3nc(-c4ccccc4)cs3)CC2)c2ccccc2n1`, for which the Potency is 3.55 µM (active).

With `COc1ccc(/C=N/Nc2cc(N3CCCC3)nc(N3CCCC3)n2)cc1`, the activity change, negative = inhibition was -17.8% [at 11.4 µM] (inactive).

For the molecule `O=C(c1ccc(CS(=O)Cc2ccccc2Cl)o1)N1CCN(c2cccc(Cl)c2)CC1` (stereo not drawn), the Potency was 20 µM (active).

For the molecule `O=C(COc1ccc(Br)cc1CO)Nc1ccc(S(=O)(=O)N2CCCCC2)cc1`, the Potency was 17.8 µM (active).

As to `O=C(/C=C/c1ccccc1)c1cc(Br)ccc(=O)c1O`, the “activity change, negative = inhibition” value is -15.1% (inactive).

`NNC(=O)c1nc(-c2ccccc2)cc(-c2ccccc2)n1`: the “activity change, negative = inhibition” value was 23.1% (inactive).

`CCCCOc1ccccc1NC(=O)Cn1c(-c2nonc2N)nc2ccccc21`: the “activity change, negative = inhibition” value was -2.18% (inactive).

In the case of `Cc1cccc(OCCCC(=O)Nc2nccs2)c1`, the activity change, negative = inhibition is 249% [at 11.4 µM] (inactive).

`COc1ccc(CC2C(=O)NC(C)C(=O)N(C)C3Cc4ccc(cc4)Oc4cc(ccc4O)CC(C(=O)NC(C)C(=O)NC(C)C(=O)N2C)N(C)C3=O)cc1` (stereo not drawn): the Potency is 0.891 µM (active).

`CC(=O)Nc1ccc(C(=O)N/N=C/c2cc(Br)cc(Br)c2O)cc1`: the Potency was 11.2 µM (active).

Consider `Cc1ccc(NC(=O)c2cnc(N3CCN(c4ccccn4)CC3)c3ccccc23)c(Br)c1`, for which the Potency is 14.1 µM (active).

Turning to `CC(=O)NC(c1cccs1)c1cc([N+](=O)[O-])c2cccnc2c1O` (stereo not drawn), the Potency was 10 µM (active).

As for `COc1ccc([C@@]2(C(C)C)ON(c3ccccc3C(F)(F)F)C2=O)cc1`, the activity change, negative = inhibition was -27.1% [at 11.4 µM] (inactive).

Take `O=C(Nc1cccc2cccnc12)c1csc(COCCO)n1`: the “activity change, negative = inhibition” value was 4.19% (inactive).

In the case of `COc1cccc(/C=N/NC(=O)c2cc(-c3ccccn3)nc3ccccc23)c1O`, the Potency is 2.82 µM (active).

Consider `CCn1c2ccccc2c2cc(NC(=O)COC(=O)Cc3cn4ccsc4n3)ccc21`, for which the activity change, negative = inhibition is 33.4% [at 11.4 µM] (inactive).

`CN(C)CCNC(=O)c1cccc2nc3cccc(F)c3nc12`: the Potency was 10 µM (active).

Consider `CCN1CCN(C(=S)c2ccc(-c3ccccc3)cc2)CC1`, for which the Potency was 2 µM (active).

Consider `Cc1nnc(SC(C)C(=O)Nc2ccc(Cl)cn2)n1Cc1ccccc1` (stereo not drawn), for which the “activity change, negative = inhibition” value was -4.16% (inactive).

Regarding `COc1ccc(CCNC(=O)c2cc(-c3cc(C)cc(C)c3O)n[nH]2)cc1OC`, the Potency is 20 µM (active).

As for `COc1ccc(C(=O)/C=C/c2cccc(OCc3ccccc3)c2)cc1CSCC(=O)O`, the activity change, negative = inhibition was -3.73% [at 11.4 µM] (inactive).

Regarding `O=C(O)CSc1cc(NS(=O)(=O)c2ccc(Cl)cc2)c2ccccc2c1O`, the Potency is 28.2 µM (active).

For `Cc1nc2cc(NC(=O)CSc3nc4c(C)cccc4cc3C#N)ccc2s1`, the “activity change, negative = inhibition” value is -19.4% (inactive).

Take `CC(C)(C)c1ccc(NC(=O)N2CCCN(c3c(Cl)cncc3Cl)CC2)cc1`: the “activity change, negative = inhibition” value was -11.8% (inactive).

In the case of `CCCCn1c(=N)n(CCOc2ccc(C)cc2)c2ccccc21`, the Potency is 10 µM (active).

On to `O=C(c1ccc(-c2nnc(Nc3cccc(Cl)c3)c3ccccc23)cc1)N1C[C@H]2C[C@H](C1)c1cccc(=O)n1C2`, for which the activity change, negative = inhibition was 46% [at 11.4 µM] (inactive).

For `O=S(=O)(c1ccc2c(c1)OCCO2)N1CCC(c2nc3ccc(Cl)cc3[nH]2)CC1`, the Potency is 3.98 µM (active).

On to `O=C(N/N=C/c1cc(Cl)ccc1O)c1cccnc1`, for which the Potency was 0.631 µM (active).

As for `O=C(CN1C(=O)c2ccccc2S1(=O)=O)N1CCc2ccccc21`, the Potency was 0.224 µM (active).

In the case of `Cc1cc(Oc2ccc(Cl)cc2)nc(-c2ccccn2)n1`, the “activity change, negative = inhibition” value was -22.3% (inactive).

For `Oc1ccc(C[C@@H]2CNCCN2CCc2cc(C(F)(F)F)cc(C(F)(F)F)c2)cc1`, the activity change, negative = inhibition was -21.2% [at 11.4 µM] (inactive).

Consider `CCCCC(=O)OCC(=O)C1(O)Cc2c(O)c3c(c(O)c2C(OC2CC(NC(=O)C(F)(F)F)C(O)C(C)O2)C1)C(=O)c1c(OC)cccc1C3=O` (stereo not drawn), for which the Potency is 3.16 µM (active).

For `OC(c1ccccc1)(c1nc(-c2cc3ccccc3o2)cs1)C(F)(F)F` (stereo not drawn), the “activity change, negative = inhibition” value is 31.2% (inactive).

Take `CN(C)S(=O)(=O)c1ccc(-c2csc(N/N=C/c3ccco3)n2)cc1`: the Potency is 2.51 µM (active).

With `COc1ccc(CC(N)c2csc(NC(=O)c3cccc(OC(F)(F)F)c3)n2)cc1` (stereo not drawn), the Potency is 28.2 µM (active).

`CC(=O)Nc1ccc(N(CC(O)Cn2c3ccccc3c3ccccc32)S(=O)(=O)c2ccc(C)cc2)cc1` (stereo not drawn): the Potency is 20 µM (active).

As to `CC(C)(C)c1nnc(N/N=C/c2ccccc2O)n(N)c1=O`, the Potency is 1.26 µM (active).

Turning to `COc1ccc(C(=O)c2sc(Nc3ccccc3)nc2N)cc1OC`, the “activity change, negative = inhibition” value was 129% (inactive).

For `CCCCN1C(=O)/C(=C2/Sc3ccccc3N2C)S/C1=N\c1ncn[nH]1`, the “activity change, negative = inhibition” value is 5.62% (inactive).

Take `CN(Cc1ccccc1)C(=O)c1ccc(NC(=O)C2CCN(C(=O)OC(C)(C)C)CC2)cc1`: the Potency was 7.08 µM (active).

Regarding `CC(=O)NC(c1ccco1)c1cc(Cl)c2cccnc2c1O` (stereo not drawn), the Potency was 7.94 µM (active).

Take `Cc1ccc(/C=C2\SC(=S)N(CCCC(=O)Nc3cccnc3)C2=O)cc1`: the Potency was 3.98 µM (active).

Take `COc1cccc(CNc2nc3cc(-c4ccc(C(=O)N5CCN(C)CC5)cc4)sc3c(=O)n2C)c1`: the Potency is 12.6 µM (active).

Take `O=c1nc(N/N=C/c2ccccn2)cn[nH]1`: the Potency was 14.1 µM (active).

Take `O=C(CCN1C(=O)C2CC=CCC2C1=O)Nc1nc(-c2ccc(F)c(F)c2)cs1` (stereo not drawn): the “activity change, negative = inhibition” value was -0.282% (inactive).

Consider `COc1ccc(/C=C/C(=O)Nc2ccc(C)c(S(=O)(=O)N3CCOCC3)c2)cc1`, for which the Potency is 10 µM (active).

`O=C1C(SCCO)=C(SCCO)C(=O)c2ccccc21`: the Potency was 8.91 µM (active).

With `Fc1ccc2[nH]c3c(N4CCc5ccccc5C4)ncnc3c2c1`, the Potency is 2.82 µM (active).

For `Cn1c(=O)c(C#N)c(-c2ccc(F)cc2)c2cc(C(=O)c3cc(Cl)cc(Cl)c3O)cnc21`, the Potency was 3.55 µM (active).

In the case of `NC(=O)c1cc([N+](=O)[O-])ccc1NCc1ccc(N)cc1`, the Potency was 6.31 µM (active).

Take `CN(Cc1ccccc1)C1=CC(=[N+]2CCCC2)CC(C)(C)C1`: the Potency is 0.447 µM (active).

Regarding `CCOC(=O)C(C(C)=O)c1c(Br)c(O)c(O)c2c(C(=O)c3ccc(C)cc3)coc12` (stereo not drawn), the Potency is 2.51 µM (active).

As to `Cc1ccc(Sc2nnc(Cc3ccccc3)c3ccccc23)cc1`, the “activity change, negative = inhibition” value was -3.53% (inactive).

With `Clc1ccc2c(NCc3ccccc3)ccnc2c1`, the Potency was 8.91 µM (active).

For `O=S(=O)(c1ccccc1)N1CCN(c2ccnc3cc(Cl)ccc23)CC1`, the Potency was 22.4 µM (active).

For `CCOC(=O)c1sc2nc(CSc3ccccc3)nc(NCCN(C)C)c2c1C`, the “activity change, negative = inhibition” value is -27.1% (inactive).

As for `O=S(=O)(Cc1cc(NCc2ccccc2)nc(-c2ccccn2)n1)c1ccccc1`, the “activity change, negative = inhibition” value was -28.9% (inactive).

For the molecule `CC(=O)Oc1ccc(N(C(C)=O)S(=O)(=O)c2cccs2)c2ccccc12`, the Potency is 25.1 µM (active).

Regarding `CCc1ccc(-c2cc(C(F)(F)F)n3nc(C(=O)Nc4cnn(Cc5ccc(C)cc5)c4)cc3n2)s1`, the “activity change, negative = inhibition” value is -12.2% (inactive).

As for `Fc1ccc2[nH]c3c(NCc4ccccc4)ncnc3c2c1`, the Potency is 0.631 µM (active).

Regarding `CCCCC(=O)NC(c1ccc(N(C)C)cc1)c1ccc2cccnc2c1O` (stereo not drawn), the Potency is 1.78 µM (active).

Consider `COc1ccc(Nc2oc(COc3ccccc3OC)nc2C#N)cc1`, for which the Potency is 3.55 µM (active).

For the molecule `O=C(Cc1coc2cc3c(cc12)CCC3)OCC(=O)N1CCCC1=O`, the Potency was 15.8 µM (active).

Turning to `C=CCOC(=O)C1=C[C@@H](c2ccc3c(c2)OCO3)C[C@@H](OCCCCO)O1`, the “activity change, negative = inhibition” value is 5.8% (inactive).

For the molecule `CC1(C)Cc2c(ccc3ccccc23)C2=C(C(=O)N3CCCC3)C(=O)C(=O)N21`, the “activity change, negative = inhibition” value was -5.36% (inactive).

Take `CN(C)CCNc1ncnc2c1sc1nc(N3CCOCC3)c3c(c12)CC(C)(C)SC3`: the “activity change, negative = inhibition” value is -18.2% (inactive).

For `O=C(NCc1ccco1)c1nc2c(nnn2Cc2ccccc2Cl)c(=O)[nH]1`, the Potency was 1.58 µM (active).

`CC[C@@]1(O)C(=O)OCc2c1cc1n(c2=O)Cc2cc3c(CN(C)C)c(O)ccc3nc2-1`: the Potency was 11.2 µM (active).

For the molecule `CNc1ccc(Br)cc(C(=O)/C=C/c2ccc3c(c2)OCO3)c1=O`, the activity change, negative = inhibition is -5.4% [at 11.4 µM] (inactive).

In the case of `O=C(Nc1nc(-c2ccccn2)cs1)c1ccc(F)c(S(=O)(=O)N2CCOCC2)c1`, the Potency is 1.78 µM (active).

As to `COc1ccc(C(=O)N2CCN(c3nc(C4CC4)nc4sc(C)c(C)c34)CC2)cc1`, the Potency was 17.8 µM (active).

`Cc1c(N/N=C(\C#N)C(=O)c2ccccc2)c(=O)n(-c2ccccc2)n1C`: the Potency was 3.98 µM (active).

Turning to `CC(=O)c1ccc(N2CCc3ccccc3C2)c([N+](=O)[O-])c1`, the “activity change, negative = inhibition” value was -14% (inactive).

On to `CCN1CCS/C1=C\C=C\C1=[N+](CC)CCS1`, for which the Potency is 3.98 µM (active).

For the molecule `COCCCNCCCOc1ccc(Cl)cc1C(C)(C)C`, the Potency was 22.4 µM (active).

In the case of `CN(C)c1nc(N/N=C/c2c[nH]c3ccccc23)nc(N2CCOCC2)n1`, the activity change, negative = inhibition was -16.1% [at 11.4 µM] (inactive).

`CCCCC(=O)NC(c1ccccc1)c1ccc2cccnc2c1O` (stereo not drawn): the Potency is 3.98 µM (active).

In the case of `CC(C)(C)c1ccc(OCCn2nc(C(=O)O)c3ccccc3c2=O)cc1`, the “activity change, negative = inhibition” value was -11.4% (inactive).

Turning to `c1ccc(-c2cccc(-c3ccccn3)n2)nc1`, the activity change, negative = inhibition is 72.5% [at 11.4 µM] (inactive).

`Cc1cccn2c(=O)c3cc(C(=O)NCCc4ccccc4)c(=N)n(CCCn4ccnc4)c3nc12`: the “activity change, negative = inhibition” value was -14.8% (inactive).

As to `O=C(N/N=C(\c1ccccc1)c1ccccn1)c1ccccc1Cl`, the Potency is 3.98 µM (active).

`Cc1cc(=O)oc2c1c(C)nn2-c1cccc(Cl)c1`: the activity change, negative = inhibition is -12.8% [at 11.4 µM] (inactive).

With `COc1ccc(N(C)S(=O)(=O)c2ccc(Cl)c(C(=O)NCCc3ccc(Cl)cc3)c2)cc1`, the Potency is 14.1 µM (active).

`c1ccc(COc2ncnc3c2ncn3CCCN2CCN(Cc3cccc4ccccc34)CC2)cc1`: the Potency is 14.1 µM (active).

In the case of `NS(=O)(=O)c1ccc(CCNc2ccn3nc(-c4cccc(C(F)(F)F)c4)cc3n2)cc1`, the Potency was 31.6 µM (active).

As for `Cc1cc(O)c(C(C)C)cc1N=Cc1ccccc1[N+](=O)[O-]`, the “activity change, negative = inhibition” value was -23.9% (inactive).

The record behind these values is PubChem BioAssay AID1745847 (National Center for Advancing Translational Sciences (NCATS), 2022).
